Measurements from article PMC5700166.
Changes are numbered by the printed parent chain.

Tests used:
Assay in all cases: protein-binding microarray (PBM); PBM: ~300 nM protein, 6 mM HEPES pH 7.8, 80 mM KCl, 0.5 mM EDTA, 0.5 mM EGTA, 6% glycerol, 35 ng/ul poly-dIdC, 1% milk, 1 h, room temperature; Ap Aiptasia and Nv Nematostella (sea anemones) / Co Capsaspora / Aq Amphimedon (sponge) / Dm Drosophila / Hu human; RHD is the Rel homology domain; high values mean tight binding
Conditions in all cases: dsDNA, one strand shown
GST-Ap-NF-kB RHD = biological target: T1, GST-Ap-NF-kB RHD (Exaiptasia pallida (Aiptasia), UniProt A0A913YAJ5 2-422)
T1 sequence: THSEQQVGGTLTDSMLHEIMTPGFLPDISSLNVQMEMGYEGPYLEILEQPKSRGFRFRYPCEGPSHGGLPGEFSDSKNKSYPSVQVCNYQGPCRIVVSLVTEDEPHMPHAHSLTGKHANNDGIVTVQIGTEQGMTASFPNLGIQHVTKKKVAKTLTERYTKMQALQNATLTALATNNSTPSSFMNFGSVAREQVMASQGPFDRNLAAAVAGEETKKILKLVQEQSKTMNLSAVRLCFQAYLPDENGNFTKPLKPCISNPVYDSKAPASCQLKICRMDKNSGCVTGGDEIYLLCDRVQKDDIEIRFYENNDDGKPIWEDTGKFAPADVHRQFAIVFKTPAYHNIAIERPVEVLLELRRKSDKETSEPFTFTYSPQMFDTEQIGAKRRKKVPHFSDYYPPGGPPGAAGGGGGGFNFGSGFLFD

[1] = biological target: T2, GST-Nv-NF-kB (Cys allele) (Nematostella vectensis, UniProt E5G601 2-411)
T2 sequence: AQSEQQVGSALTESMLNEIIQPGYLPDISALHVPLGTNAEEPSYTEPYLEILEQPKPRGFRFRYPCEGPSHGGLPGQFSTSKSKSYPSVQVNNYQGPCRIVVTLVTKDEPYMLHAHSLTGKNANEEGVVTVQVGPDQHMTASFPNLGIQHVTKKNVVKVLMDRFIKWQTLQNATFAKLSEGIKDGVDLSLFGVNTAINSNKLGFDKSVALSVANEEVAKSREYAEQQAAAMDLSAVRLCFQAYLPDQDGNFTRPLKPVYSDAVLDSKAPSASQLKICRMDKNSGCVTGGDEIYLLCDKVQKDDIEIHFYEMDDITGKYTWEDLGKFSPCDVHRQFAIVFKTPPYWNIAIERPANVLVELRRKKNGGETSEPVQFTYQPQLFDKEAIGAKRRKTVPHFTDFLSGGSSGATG

[2] = biological target: T3, GST-Nv-NF-kB (Ser allele) (Nematostella vectensis, UniProt A7UNT2 2-411)
T3 sequence: T2 sequence with Q21R, C66S, S207N, E215Q, V217A, E225K, A268E, D399E

GST-Co-NF-kB = biological target: T4, GST-Co-NF-kB (Capsaspora owczarzaki, UniProt F1ARL5 200-546)
T4 sequence: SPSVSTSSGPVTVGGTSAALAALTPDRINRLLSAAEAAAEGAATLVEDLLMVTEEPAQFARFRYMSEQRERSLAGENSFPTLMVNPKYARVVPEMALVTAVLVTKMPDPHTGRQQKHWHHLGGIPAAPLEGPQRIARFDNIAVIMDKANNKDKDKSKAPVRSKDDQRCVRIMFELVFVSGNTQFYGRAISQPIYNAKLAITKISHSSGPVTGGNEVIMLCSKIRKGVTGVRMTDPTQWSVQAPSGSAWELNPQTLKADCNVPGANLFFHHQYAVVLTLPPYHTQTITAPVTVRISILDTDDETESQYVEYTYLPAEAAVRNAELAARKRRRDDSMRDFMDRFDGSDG

GST-Dm-Relish = biological target: T5, GST-Dm-Relish (Drosophila melanogaster, UniProt Q94527 99-473)
T5 sequence: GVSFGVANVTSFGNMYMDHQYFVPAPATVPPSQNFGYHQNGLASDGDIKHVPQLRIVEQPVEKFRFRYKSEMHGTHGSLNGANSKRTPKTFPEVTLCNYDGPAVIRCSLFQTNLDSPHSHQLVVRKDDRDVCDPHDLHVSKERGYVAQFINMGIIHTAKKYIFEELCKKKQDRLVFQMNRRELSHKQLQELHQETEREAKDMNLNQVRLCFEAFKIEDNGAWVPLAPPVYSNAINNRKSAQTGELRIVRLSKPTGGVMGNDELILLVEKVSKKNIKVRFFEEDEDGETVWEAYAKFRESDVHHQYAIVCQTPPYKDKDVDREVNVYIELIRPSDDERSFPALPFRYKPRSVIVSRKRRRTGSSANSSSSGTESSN

GST-Aq-NF-kB = biological target: T6, GST-Aq-NF-kB (Amphimedon queenslandica, UniProt A9Y5G7 2-389)
T6 sequence: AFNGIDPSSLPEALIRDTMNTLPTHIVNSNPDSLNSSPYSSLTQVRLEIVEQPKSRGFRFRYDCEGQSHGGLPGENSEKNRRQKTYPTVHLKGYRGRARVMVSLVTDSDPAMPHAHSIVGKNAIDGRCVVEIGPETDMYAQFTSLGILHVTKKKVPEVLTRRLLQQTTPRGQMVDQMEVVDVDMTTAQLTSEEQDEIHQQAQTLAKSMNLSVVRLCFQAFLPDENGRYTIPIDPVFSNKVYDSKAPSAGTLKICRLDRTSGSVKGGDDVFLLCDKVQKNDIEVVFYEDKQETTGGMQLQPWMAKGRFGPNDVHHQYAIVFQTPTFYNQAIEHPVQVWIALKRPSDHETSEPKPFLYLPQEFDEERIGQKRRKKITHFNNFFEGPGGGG

GST-Hu-p50 = GST-Hu-p50 (Homo sapiens, UniProt P19838 7-356)
Chain of GST-Hu-p50 (P19838 7-356): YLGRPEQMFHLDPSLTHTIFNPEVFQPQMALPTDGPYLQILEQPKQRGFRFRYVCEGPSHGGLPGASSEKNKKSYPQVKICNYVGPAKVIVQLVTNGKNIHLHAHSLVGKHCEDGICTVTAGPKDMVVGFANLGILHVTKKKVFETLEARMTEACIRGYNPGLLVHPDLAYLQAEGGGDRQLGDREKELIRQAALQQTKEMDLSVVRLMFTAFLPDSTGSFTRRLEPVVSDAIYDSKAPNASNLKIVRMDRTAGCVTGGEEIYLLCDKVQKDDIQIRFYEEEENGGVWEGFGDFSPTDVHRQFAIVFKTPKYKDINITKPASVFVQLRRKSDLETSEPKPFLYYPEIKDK

Sequence | binding signal (GST-Ap-NF-kB RHD) [z-score] | binding signal [1] [z-score] | binding signal [2] [z-score] | binding signal (GST-Co-NF-kB) [z-score] | binding signal (GST-Dm-Relish) [z-score] | binding signal (GST-Aq-NF-kB) [z-score] | binding signal (GST-Hu-p50) [z-score]
CCGATTAACATCAGGGAAACCCCTGATGTTAATCGGGTCTTGATTCGCTTGACGCTGCTG | 10.6 | 11.4 | 9.7 | 5.51 | 9.95 | 10 | 6.82
CCGATTAACATCAGGGAAACACCTGATGTTAATCGGGTCTTGATTCGCTTGACGCTGCTG | 5.49 | 6.62 | 6.01 | 2.74 | 6.92 | 7.75 | 5.15
CCGATTAACATCAGGGGGACTACTGATGTTAATCGGGTCTTGATTCGCTTGACGCTGCTG | 6.49 | 4.44 | 4.46 | 4.53 | 6.39 | 5.25 | 4.55
CCGATTAACATCACGGGGAATCCTGATGTTAATCGGGTCTTGATTCGCTTGACGCTGCTG | 9.87 | 9.94 | 8.84 | 8.28 | 10 | 7.48 | 6.2
CCGATTAACATCAGGGGGGAGTATGATGTTAATCGGGTCTTGATTCGCTTGACGCTGCTG | 6.07 | 5.01 | 5.11 | 6.88 | 3.7 | 4.54 | 6.15
CCGATTAACATCAGGGGGCACCCTGATGTTAATCGGGTCTTGATTCGCTTGACGCTGCTG | 5.39 | 3.36 | 2.57 | 2.17 | 3.84 | 5.62 | 3.84
CCGATTAACATCAGGAAATCCCCTGATGTTAATCGGGTCTTGATTCGCTTGACGCTGCTG | 10.8 | 12.1 | 12.5 | 4.46 | 10.3 | 10.9 | 8.31
CCGATTAACATCAAAATTTCCCATGATGTTAATCGGGTCTTGATTCGCTTGACGCTGCTG | 3.99 | 6.36 | 6.16 | 5.2 | 4.56 | 5.77 | 4.79
CCGATTAACATCACTATACCCCCTGATGTTAATCGGGTCTTGATTCGCTTGACGCTGCTG | 4.71 | 2.52 | 3.85 | 4.36 | 2.21 | 2.68 | 3.41
CCGATTAACATCAACACCCCCCTTGATGTTAATCGGGTCTTGATTCGCTTGACGCTGCTG | 4.56 | 3.85 | 3.96 | 2.8 | 5.23 | 5.24 | 4.37
CCGATTAACATCAGGGGAAGCTATGATGTTAATCGGGTCTTGATTCGCTTGACGCTGCTG | 4.87 | 5.26 | 6.8 | 6.23 | 3.04 | 3.92 | 4.77
CCGATTAACATCAGGGGGGAAAATGATGTTAATCGGGTCTTGATTCGCTTGACGCTGCTG | 7.23 | 6.13 | 8.77 | 11.5 | 4.99 | 6.28 | 7.08
CCGATTAACATCAGGGGAATTACTGATGTTAATCGGGTCTTGATTCGCTTGACGCTGCTG | 8.73 | 10.6 | 10.2 | 7.45 | 10.2 | 8.27 | 7.09
CCGATTAACATCAGGGGTACCCCTGATGTTAATCGGGTCTTGATTCGCTTGACGCTGCTG | 7.75 | 3.69 | 2.78 | 6.06 | 5.81 | 6.3 | 3.73
CCGATTAACATCAGGGAAATACATGATGTTAATCGGGTCTTGATTCGCTTGACGCTGCTG | 3.25 | 4.47 | 4.73 | 4.08 | 8.18 | 4.87 | 3.02
CCGATTAACATCAGGAATCCCCCTGATGTTAATCGGGTCTTGATTCGCTTGACGCTGCTG | 10.9 | 10.2 | 9.39 | 5.73 | 10.2 | 9.58 | 7.57
CCGATTAACATCAAAGGACCCCCTGATGTTAATCGGGTCTTGATTCGCTTGACGCTGCTG | 4.81 | 2.82 | 3.92 | 2.19 | 4.18 | 3.79 | 3.2
CCGATTAACATCAGGGGAATTCATGATGTTAATCGGGTCTTGATTCGCTTGACGCTGCTG | 9.45 | 10.8 | 10.8 | 6.94 | 7.6 | 7.5 | 6.83
CCGATTAACATCAGGCAACCCCCTGATGTTAATCGGGTCTTGATTCGCTTGACGCTGCTG | 5.96 | 3.96 | 3.97 | 2.03 | 6.58 | 6.21 | 5.13
